In PubChem BioAssay AID1159580 (chemical genetic matrix, 2015):
Several values for one entry are separate records, joined by “and”; a condition that tells them apart may be missing. Equal entries are not always repeated. In all, about 5,500 compounds went through this assay and about 2,000 (36%) were called active. Roughly 18% stayed inconclusive and do not appear here. Cut-off read from the data, not from the text of the source: active = normalized growth mostly below about 0.91 (no sharp cut-off); inconclusive = no clear call, values can overlap the other calls; inactive = mostly above about 0.92. The list shows a part of the results.

Assay: chemical genetic growth profiling, strain panel (AID 1159580);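 note: tested at 20 µM; growth read once vehicle control cultures reached saturation at 30 °C; 1 = growth at the plate median or of vehicle wells; lower values mean less growth of the strain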
Conditions: growth OD

Measured: normalized growth

CNc1ccccc1C(=O)O
1.05 (inactive) and 0.875 (active): S. cerevisiae deletion strains, locus YJL095W, strain BCK1, stronger effect = lower value
inactive: S. cerevisiae deletion strains, locus YBR021W, strain FUR4, stronger effect = lower value 0.955 | S. cerevisiae deletion strains, locus YBR229C, strain ROT2, stronger effect = lower value 1 | S. cerevisiae deletion strains, locus YCL029C, strain bik1, stronger effect = lower value 1.01 | S. cerevisiae deletion strains, locus YDL035C, strain GPR1, stronger effect = lower value 1.02 | S. cerevisiae deletion strains, locus YDL074C, strain BRE1, stronger effect = lower value 1.03 | S. cerevisiae deletion strains, locus YDL101C, strain DUN1, stronger effect = lower value 1.02 | S. cerevisiae deletion strains, locus YDL185W, strain tfp1, stronger effect = lower value 1 | S. cerevisiae deletion strains, locus YDL192W, strain arf1, stronger effect = lower value 0.996 | S. cerevisiae deletion strains, locus YDR101C, strain arx1, stronger effect = lower value 1 | S. cerevisiae deletion strains, locus YDR150W, strain NUM1, stronger effect = lower value 0.997 | S. cerevisiae deletion strains, locus YDR162C, strain NBP2, stronger effect = lower value 1.05 | S. cerevisiae deletion strains, locus YDR318W, strain mcm21, stronger effect = lower value 0.998 | S. cerevisiae deletion strains, locus YDR388W, stronger effect = lower value 1 | S. cerevisiae deletion strains, locus YDR502C, strain sam2, stronger effect = lower value 1.02 | S. cerevisiae deletion strains, locus YEL061C, strain CIN8, stronger effect = lower value 1 | S. cerevisiae deletion strains, locus YER110C, stronger effect = lower value 1.02 | S. cerevisiae deletion strains, locus YER155C, strain BEM2, stronger effect = lower value 0.973 | S. cerevisiae deletion strains, locus YER167W, strain BCK2, stronger effect = lower value 1 | S. cerevisiae deletion strains, locus YGL078C, strain dbp3, stronger effect = lower value 0.981 | S. cerevisiae deletion strains, locus YGL086W, strain mad1, stronger effect = lower value 0.989 | S. cerevisiae deletion strains, locus YGL248W, strain PDE1, stronger effect = lower value 1.03 | S. cerevisiae deletion strains, locus YGR135W, strain pre9, stronger effect = lower value 1 | S. cerevisiae deletion strains, locus YGR229C, strain SMI1, stronger effect = lower value 1 | S. cerevisiae deletion strains, locus YGR252W, strain gcn5, stronger effect = lower value 1.02 | S. cerevisiae deletion strains, locus YHR030C, strain SLT2, stronger effect = lower value 1.01 and 0.862 | S. cerevisiae deletion strains, locus YHR079C, strain IRE1 (second series), stronger effect = lower value 0.986 | S. cerevisiae deletion strains, locus YHR079C, strain IRE1, stronger effect = lower value 0.873 | S. cerevisiae deletion strains, locus YHR094C, strain hxt1, stronger effect = lower value 1 | S. cerevisiae deletion strains, locus YHR129C, strain ARP1, stronger effect = lower value 1.01 | S. cerevisiae deletion strains, locus YHR200W, strain rpn10, stronger effect = lower value 1.01 | S. cerevisiae deletion strains, locus YIL066C, strain RNR3, stronger effect = lower value 1.04 | S. cerevisiae deletion strains, locus YIL073C, strain SPO22, stronger effect = lower value 1.09 | S. cerevisiae deletion strains, locus YIL125W, strain kgd1, stronger effect = lower value 0.969 | S. cerevisiae deletion strains, locus YIR030C, strain dcg1, stronger effect = lower value 1.01 | S. cerevisiae deletion strains, locus YJL134W, strain LCB3, stronger effect = lower value 1 | S. cerevisiae deletion strains, locus YJL168C, strain set2, stronger effect = lower value 0.996 | S. cerevisiae deletion strains, locus YJL187C, strain SWE1 (second series), stronger effect = lower value 1.02 | S. cerevisiae deletion strains, locus YJR043C, strain POL32, stronger effect = lower value 1.01 | S. cerevisiae deletion strains, locus YJR066W, strain TOR1, stronger effect = lower value 0.842 | S. cerevisiae deletion strains, locus YKL009W, strain mrt4, stronger effect = lower value 0.972 | S. cerevisiae deletion strains, locus YKL068W, stronger effect = lower value 0.967 | S. cerevisiae deletion strains, locus YKL085W, strain MDH1 (second series), stronger effect = lower value 0.985 | S. cerevisiae deletion strains, locus YKL085W, strain MDH1, stronger effect = lower value 0.985 | S. cerevisiae deletion strains, locus YKR001C, strain vps1, stronger effect = lower value 1 | S. cerevisiae deletion strains, locus YLR039C, strain RIC1, stronger effect = lower value 1.03 | S. cerevisiae deletion strains, locus YLR058C, strain SHM2, stronger effect = lower value 1.02 | S. cerevisiae deletion strains, locus YLR102C, strain apc9, stronger effect = lower value 1 | S. cerevisiae deletion strains, locus YLR262C, strain YPT6, stronger effect = lower value 1.06 | S. cerevisiae deletion strains, locus YLR268W, strain sec22, stronger effect = lower value 0.993 | S. cerevisiae deletion strains, locus YLR330W, strain CHS5, stronger effect = lower value 1.02 | S. cerevisiae deletion strains, locus YLR342W, strain FKS1 (second series), stronger effect = lower value 1.02 | S. cerevisiae deletion strains, locus YLR371W, strain rom2, stronger effect = lower value 0.995 | S. cerevisiae deletion strains, locus YLR418C, strain cdc73, stronger effect = lower value 1.08 | S. cerevisiae deletion strains, locus YML016C, strain PPZ1, stronger effect = lower value 1.01 | S. cerevisiae deletion strains, locus YML032C, strain rad52, stronger effect = lower value 1.02 | S. cerevisiae deletion strains, locus YML124C, strain tub3, stronger effect = lower value 1.01 | S. cerevisiae deletion strains, locus YMR078C, strain ctf18, stronger effect = lower value 1 | S. cerevisiae deletion strains, locus YMR223W, strain ubp8, stronger effect = lower value 1.01 | S. cerevisiae deletion strains, locus YMR263W, strain SAP30, stronger effect = lower value 1.02 | S. cerevisiae deletion strains, locus YMR307W, strain GAS1, stronger effect = lower value 1.08 | S. cerevisiae deletion strains, locus YNL067W, strain RPL9B, stronger effect = lower value 1.01 | S. cerevisiae deletion strains, locus YNL233W, strain BNI4, stronger effect = lower value 1.02 | S. cerevisiae deletion strains, locus YNL250W, strain rad50, stronger effect = lower value 0.994 | S. cerevisiae deletion strains, locus YNL271C, strain bni1, stronger effect = lower value 0.989 | S. cerevisiae deletion strains, locus YNL298W, strain CLA4, stronger effect = lower value 1.01 | S. cerevisiae deletion strains, locus YNL307C, strain MCK1, stronger effect = lower value 0.993 | S. cerevisiae deletion strains, locus YNR052C, strain pop2, stronger effect = lower value 1 | S. cerevisiae deletion strains, locus YOL012C, strain htz1 1.68 | S. cerevisiae deletion strains, locus YOL147C, strain pex11, stronger effect = lower value 0.999 | S. cerevisiae deletion strains, locus YOR061W, strain CKA2, stronger effect = lower value 1.01 | S. cerevisiae deletion strains, locus YOR069W, strain VPS5, stronger effect = lower value 1.01 | S. cerevisiae deletion strains, locus YOR136W, strain idh2, stronger effect = lower value 1.01 | S. cerevisiae deletion strains, locus YOR144C, strain elg1, stronger effect = lower value 0.994 | S. cerevisiae deletion strains, locus YOR184W, strain ser1, stronger effect = lower value 1.01 | S. cerevisiae deletion strains, locus YOR231W, strain MKK1, stronger effect = lower value 0.884 | S. cerevisiae deletion strains, locus YOR316C, strain cot1, stronger effect = lower value 1.01 | S. cerevisiae deletion strains, locus YPL055C, strain LGE1, stronger effect = lower value 1.04 | S. cerevisiae deletion strains, locus YPL241C, strain CIN2, stronger effect = lower value 0.999 | S. cerevisiae deletion strains, locus YPL256C, strain CLN2, stronger effect = lower value 0.838 | S. cerevisiae deletion strains, locus YPR119W, strain clb2, stronger effect = lower value 0.995 | S. cerevisiae deletion strains, locus YPR141C, strain kar3, stronger effect = lower value 0.968 | S. cerevisiae deletion strains, locus YPR163C, strain tif3, stronger effect = lower value 0.998 | S. cerevisiae deletion strains, locus YPR167C, strain met16, stronger effect = lower value 1.02 | S. cerevisiae deletion strains, strain wtn01, stronger effect = lower value 1.01 | S. cerevisiae strains, strain wild type, stronger effect = lower value 1.01
active: S. cerevisiae deletion strains, locus YLR113W, strain HOG1, stronger effect = lower value 0.78 | S. cerevisiae deletion strains, locus YNL183C, strain NPR1, stronger effect = lower value 0.822
